TRAIL sens C8 = sensitizes caspase-8 expressing cells to TRAIL | AID 624354 | 1% of 360,000 active | inhibition (viability loss, TRAIL sensitization), % at 10 µM | NB7+C8 cells + TRAIL, ATPlite viability luminescence;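 active = compounds causing at least 50% loss of cell viability in the single-dose screen, relative to plate controls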
TROY NFkB inh = blocks TROY-dependent signaling in reporter cells; inhibition, % at 10 µM; 0.98% of 360,000 active; Q293 LMP1-TROYcd NF-kB luciferase reporter, 4 h;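 active = compounds whose plate-normalised and pattern-corrected inhibition of the luciferase reporter signal at the single screening dose is 50% or more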
HSP90 inh = blocks HSP90-mediated luciferase refolding in reticulocyte lysate. Rabbit reticulocyte lysate, luciferase refolding luminescence, 3 h. inhibition, % at 5.6 µM. 0.91% of 290,000 active. AID 1789;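 active = inhibition above the screen-wide mean plus 3 SD, computed separately per campaign, cut at about 16% in these data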;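 note: 0% = DMSO wells and 100% = 60 µM geldanamycin wells; inhibitors lower the luminescence because luciferase stays unfolded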
PPC-1+TRAIL kill = kills PPC-1 cancer cells in the presence of TRAIL. cell killing (% activity), % at 4 µM or 5 µM. 0.41% of 220,000 active. PPC-1 cells + TRAIL, ATPLite viability luminescence;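 active = cell killing above 50% in the first pass at 4 µM, then a duplicate retest at 5 µM averaging 50% or more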;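 note: plate controls were cells with TRAIL plus DMSO for no effect and medium-only wells lacking cells for full effect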
Platelet DG rel = modulates dense granule release in human platelets; human platelet-rich plasma, SFLLRN dense granule ATP release, luminescence; inhibition, %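 (compounds screened at 7.5 µM in platelet-rich plasma)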; 0.22% of 300,000 active; AID 1663;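 active = mean replicate score, as percent of positive control, at or above 50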
TWEAK-Fn14 inh = TWEAK-Fn14 signaling inhibition; TWEAK-stimulated Fn14 reporter cells, luciferase luminescence, 8 h; 2% of 360,000 active; inhibition, % at 10 µM; in the data active = inhibition above about 50%
* hit, by the source's call; u = inconclusive; x = not tested or not shown. This is a sample that favours compounds with a hit; in the whole collection about 3.5% have one here.

SMILES	TRAIL sens C8	TROY NFkB inh	HSP90 inh	PPC-1+TRAIL kill	Platelet DG rel	TWEAK-Fn14 inh
CCCCCCC(=O)Nc1ccc(C(=O)N/N=C/c2cccnc2)cc1	-5	4	2	-11	0	12
COc1ccc(C(=O)c2ccccc2)c2c(O)ccc(C(=O)c3ccccc3)c12	10	49	7	4	-3	57*
O=C(Nc1cccc(S(=O)(=O)N2CCCCC2)c1)c1ccc2c(=O)n3c(nc2c1)CCCCC3	36	55*	4	12	1	71*
Cn1c(N)c(C(=O)CSc2ncn[nH]2)c(=O)n(C)c1=O	12	8	-1	9	-12	-9
CCOC(=O)C1CCCN(C(=O)C(C)(C)Oc2ccc(Cl)cc2)C1 (centres undefined)	15	19	0	5	7	86*
O=C(CN1CCN(C(=O)c2ccco2)CC1)Nc1ccc2c(c1)OCCO2	-7	53*	3	9	2	64*
CCOc1ccc(CCNC(=O)C2CCCN(S(=O)(=O)N3CCOCC3)C2)cc1OCC (centres undefined)	-2	6	-1	x	1	-5
CC(=O)c1sc(Nc2ccc(Oc3ccccc3)cc2)nc1C	35	-1	x	x	x	9
Cc1nn(-c2ccccc2)c(Cl)c1C1C(C#N)=C(N)Oc2c1c(C)nn2-c1ccccc1 (centres undefined)	-3	14	-3	20	5	10
CCN1C(=O)Nc2cccc3cccc1c23	-12	4	x	x	59*	31
COn1c(SCc2ccc(Cl)cc2)nc2ccccc2c1=O	60*	1	-3	37	1	24
C=CCN(C(=O)c1csnn1)C(C(=O)NC1CCCCC1)c1ccc(F)cc1 (centres undefined)	4	-7	3	x	7	3
Cc1ccc(C(=O)N2CCN=C2SCc2ccc([N+](=O)[O-])cc2)cc1C	1	8	2	6	-3	46
CCOC(=O)COc1ccc2c(=O)c(-c3ccccc3)coc2c1	-6	-8	2	13	-13	-10
Cc1cccc(C)c1NC(=O)C(c1ccncc1)n1c(=O)c(-c2cc3ccccc3[nH]2)nc2ccccc21 (centres undefined)	-1	x	x	x	x	x
COc1ccc(Cl)cc1NC(=S)NCCC(c1ccccc1)c1ccccc1	0	25	-2	-9	-3	27
CN(C)S(=O)(=O)c1ccc(C(=O)Nc2nc3ccccc3[nH]2)cc1	11	-58	-4	15	7	-5
c1ccc(CN2CCN(CCOCCOc3ccc4c(c3)CCC4)CC2)cc1	0	10	3	0	3	14
O=C1NC[C@H](CCCCN2C[C@@H](Cc3ccccc3)N(CCC3CCCCC3)C(=O)C2=O)N(CCC2CCCCC2)C1=O	19	7	x	x	x	43
COc1ccccc1CN1CC(C(=O)NCC2(O)CCCCC2)CCC1=O (centres undefined)	-6	-12	x	x	x	-9
CCOc1ccc(N2C(=O)CC(NCCc3ccc(S(N)(=O)=O)cc3)C2=O)cc1 (centres undefined)	-12	x	3	-12	-32	108*
O=C(c1cccs1)c1no[n+]([O-])c1C(=O)c1cccs1	92*	-9	2	13	6	6
CC(=O)n1nc(-c2ccccc2)nc1NCc1ccc(F)cc1	7	-36	2	26	-6	-1
CN(Cc1ccccc1)S(=O)(=O)c1ccc(Cl)c(C(=O)NCCCN2CCOCC2)c1	6	-5	x	x	-10	8
Cc1cccc(N/C=C/C(=O)c2cccs2)c1C	79*	-18	4	59*	21	58*
SMILES	TRAIL sens C8	TROY NFkB inh	HSP90 inh	PPC-1+TRAIL kill	Platelet DG rel	TWEAK-Fn14 inh
c1ccc(-c2nc(-c3cccs3)[nH]c2-c2ccccc2)cc1	-7	-14	-3	19	-2	52*
O=C(C=Cc1cccc(O)c1)c1ccccc1O	11	-16	x	x	x	65*
COc1ccc(N2CCN(C(=O)CCc3ccccc3)CC2)cc1	-8	-23	-4	x	-7	17
CC(/C=C1\SC(=O)N(CCCC(=O)O)C1=O)=C\c1ccccc1	12	87*	37*	23	-11	104*
CNC[C@@H]1OCc2ccccc2-c2ccccc2C(=O)N([C@@H](C)CO)C[C@@H]1C	-11	0	x	x	x	-13
COc1ccc(CC(=O)Nc2cccc(-c3nnc(-c4cccc(C)c4)o3)c2)cc1OC	3	61*	1	26	8	89*
CCN(CC)S(=O)(=O)c1ccc(C(=O)N2CCN(c3ncccn3)CC2)cc1	-9	0	-1	x	13	8
O=C1/C(=C\c2ccc([N+](=O)[O-])cc2)CCc2ccccc21	78*	55*	2	41	u	86*
O=S(=O)(Nc1ccc2c(c1)OCCO2)c1cccc(F)c1	-9	40	-3	x	-1	52*
O=C(/C=C/c1ccc(Cl)cc1Cl)c1nc2ccccc2[nH]1	37	-22	1	27	1	-18
CN(C)CCNc1ncnc2c1sc1nc(-c3ccccc3)c3c(c12)CCCC3	23	39	6	13	-2	2
O=C1c2ccccc2C(Nc2ccc3c(c2)OCCO3)N1Cc1ccc2c(c1)OCO2 (centres undefined)	-10	63*	9	10	7	74*
COCCOCCn1c(/C=C/c2ccccc2)nc2ccccc21	53*	-15	1	48	18	12
COc1ccc(C(=O)C(CN2CCCC2)c2ccccc2)cc1 (centres undefined)	-8	-35	-3	3	0	36
Cc1nn(C)c(C(=O)N/N=C/c2cccnc2)c1Br	-6	8	0	x	-4	-8
CCOC(=O)c1sc2nc(C)nc(NCc3ccccc3OC)c2c1C	13	31	5	x	-1	54*
O=C(NCc1ccc(F)cc1)c1cc(C2CCCN(C(=O)c3ccc4ccccc4c3)C2)on1 (centres undefined)	12	17	x	x	x	6
CC(C)C[C@@H]1CN(CCCC[C@H]2CNC(=O)C(=O)N2CCC2CCCCC2)C(=O)C(=O)N1CCC1CCCCC1	3	-31	x	x	x	61*
COc1cc2c(cc1OC)-c1cc(N3CCCCCC3)nc(=O)n1CC2	-7	-4	-3	10	54*	-24
Cc1ccc(-n2ncc3c2CC(C)(C)CC3NC(=O)c2ccccn2)cc1 (centres undefined)	10	21	-4	x	5	-7
Cc1ccnc(NC(=O)c2ccc3c(c2)NC(=O)C(C)S3)c1 (centres undefined)	48	44	x	x	x	67*
COCCn1c(C)cc(C(=O)CSc2nc3ccccc3c(=O)[nH]2)c1C	18	5	-5	-6	-5	69*
COc1ccc(-n2nc(C#N)c(Cl)cc2=O)cc1	9	61*	-2	14	x	96*
O=C(N/N=C/C(Cl)=C/c1ccccc1)c1ccncc1	16	-11	1	13	1	1
N#CC(C#N)=NNc1ccc2cn[nH]c2c1	0	62*	x	x	x	92*
CC(=O)Nc1ccc(/C=C2\CCc3ccccc3C2=O)cc1	39	71*	7	x	4	76*

Assay outcomes (PubChem BioAssay)
